Screening results: PubChem BioAssay, National Center for Advancing Translational Sciences (NCATS)
VP16 counter = counter-screen for ROR gamma inhibitors: Gal4-VP16 reporter; Drosophila S2 Gal4-VP16 UAS-luciferase, luminescence, 20 h; 310,000 compounds, 3.5% hits; Potency, µM (top dose mostly 53.6 µM), for the others: top-dose activity, negative = inhibition, actives largely listed as inhibitors;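 also: Gal4-VP16 expression switched on by copper sulfate through the metallothionein promoter; % is scaled to controls: 0 for no effect and ±100 for the full control effect; nearly all actives have a fitted effect of over 50% in size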
SW480 rerep = induces DNA re-replication in SW480 colon adenocarcinoma cells; SW480 DNA re-replication, Hoechst DNA content imaging, 48 h; Potency, µM (series often up to 46.1 µM), without a hit: top-dose re-replication activation, usual class: activators; 340,000 compounds, 1.8% hits; also: % of control where 0% means no effect; nearly all actives have a fitted effect of over 55% in size
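SW480 cells exposed to compounds for 48 hr at 37 C, 5% CO2, then Hoechst-stained 40 min. Nuclear DNA content imaged by fluorescence scanning (405 nm excitation, 500-530 nm emission); re-replication scored as increased high-intensity nuclei.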
KB-3-1 cytotox = kills parental KB-3-1 adenocarcinoma cells; 400,000 compounds, 1.4% hits; Potency, µM (highest dose often 46.1 µM), usual class: cytotoxic; KB-3-1 viability, CellTiter-Glo ATP luminescence, 72 h; also: % is scaled to controls: 0 for no effect and ±100 for the full control effect; nearly all actives have a fitted effect of over 60% in size
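Parental KB-3-1 viability, qHTS format: 72 h compound exposure, 37 °C; CellTiter-Glo; media-only wells and DMSO plates as controls; concentration-effect fits on corrected data.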
MCF10A rerep = induces DNA re-replication in MCF 10a normal breast cells; Potency, µM (titrated, usually from 46.1 µM), for the others: at the highest dose activity, positive = re-replication, actives largely listed as activators; MCF 10A DNA re-replication, Hoechst nuclear intensity, 48 h; 350,000 compounds, 2.9% hits; AID 624296; also: % of control where 0% means no effect; nearly all actives have a fitted effect of over 50% in size
RORg inh = inhibitors of mouse ROR gamma transcriptional activity. AID 2551. Drosophila S2 Gal4-RORgamma UAS-luciferase reporter, 20 h. Potency, µM (top dose mostly 53.6 µM), without a hit: at the highest dose activity change, negative = inhibition, most hits filed as inhibitors. P51450. 310,000 compounds, 5.4% hits; also: % is scaled to controls: 0 for no effect and ±100 for the full control effect; nearly all actives have a fitted effect of over 60% in size
Target sequence (P51450 whole entry, looked up, the tested form may be a part): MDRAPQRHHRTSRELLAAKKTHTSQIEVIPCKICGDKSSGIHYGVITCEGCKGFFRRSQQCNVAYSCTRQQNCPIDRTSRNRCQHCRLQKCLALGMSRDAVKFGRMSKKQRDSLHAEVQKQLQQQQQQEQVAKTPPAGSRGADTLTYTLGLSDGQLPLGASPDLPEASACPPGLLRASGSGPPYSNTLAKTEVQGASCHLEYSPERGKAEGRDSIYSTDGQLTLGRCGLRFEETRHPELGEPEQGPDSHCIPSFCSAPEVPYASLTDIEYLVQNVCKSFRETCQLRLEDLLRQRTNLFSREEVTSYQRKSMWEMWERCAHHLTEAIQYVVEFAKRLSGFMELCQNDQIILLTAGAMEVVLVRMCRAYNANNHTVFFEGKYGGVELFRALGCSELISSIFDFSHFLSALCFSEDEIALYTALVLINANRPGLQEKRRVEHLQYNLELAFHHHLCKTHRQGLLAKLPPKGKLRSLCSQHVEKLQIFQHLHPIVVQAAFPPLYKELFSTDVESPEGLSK
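ROR gamma transcriptional activity was tracked as Gal4-UAS luciferase output in stably transfected Drosophila Schneider cells, with compound added 1 hr before 700 uM copper sulfate induction and a 20 hr ambient-temperature incubation.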
KB-V1 cytotox = kills drug-selected multidrug resistant KB-V1 cells | Potency, µM (doses to about 46.1 µM), actives largely listed as cytotoxic | AID 1347076 | KB-V1 MDR cells viability, CellTiter-Glo, 72 h | 400,000 compounds, 3.4% hits; also: % is scaled to controls: 0 for no effect and ±100 for the full control effect; nearly all actives have a fitted effect of over 60% in size
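KB-V1, DMEM (no phenol red) + 10% FBS; cpd pin-transferred, titration series; 72 h, 37 degrees C; CellTiter-Glo, luminescence. Data normalized, curve-fit.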
Active calls of the source: *; [ ] = remark or other dose. An excerpt weighted towards active compounds, which were near 10% of everything screened. Calls follow the shape of the dose curve; as a rule, active = well fitted curve in the direction sought with a large enough effect; inconclusive = small, poorly fitted or top-dose-only effect, or another doubt; inactive = no such curve, though single readings can be large; an effect the other way counts as inactive or inconclusive. Potency is read from the fitted curve at half-maximal effect.

What do the screens show for `CCOCCCn1c(=NC(C)=O)c(C#N)cc2c(=O)n3ccccc3nc21`?
VP16 counter: -2%; SW480 rerep: 7.3µM*; KB-3-1 cytotox: inactive; MCF10A rerep: 2.6µM*; RORg inh: -1%; KB-V1 cytotox: inactive

How did Cc1sc2nc[nH]c(=O)c2c1-c1ccc(F)cc1 do in these assays?
VP16 counter: -2%; SW480 rerep: 8%; KB-3-1 cytotox: inactive; MCF10A rerep: 19%; RORg inh: 0%; KB-V1 cytotox: inactive

Results for CC1CCCCN1S(=O)(=O)c1ccc(NC(=O)c2cccc(-n3cnnn3)c2)cc1 (stereo not given) ?
VP16 counter: 1%; SW480 rerep: -4%; KB-3-1 cytotox: inactive; MCF10A rerep: 2%; RORg inh: 7%[10 µM]; KB-V1 cytotox: inactive

Results for Cc1c(N=N/C(C(=O)Nc2ccccc2)=C(/O)c2ccccc2)c(=O)n(-c2ccccc2)n1C ?
VP16 counter: 3%; SW480 rerep: 6.5µM*; KB-3-1 cytotox: inactive; MCF10A rerep: -18%; RORg inh: inconclusive; KB-V1 cytotox: inactive

What do the screens show for `CCN(CC)c1ccc(/C=C/c2nc3ccccc3s2)cc1`?
VP16 counter: 7.1µM*; RORg inh: 1.6µM*

How did CCN1CCN(C2=C(NS(=O)(=O)c3ccc(C)cc3)C(=O)c3ccccc3C2=O)CC1 do in these assays?
VP16 counter: -18%; SW480 rerep: 21µM*; KB-3-1 cytotox: inconclusive; MCF10A rerep: 12%; RORg inh: inconclusive; KB-V1 cytotox: inconclusive

Results for Cc1cccc(Nc2nnc(-c3ccc(C)c(S(=O)(=O)NCC4CCCO4)c3)c3ccccc23)c1 (stereo not given) ?
KB-3-1 cytotox: inactive; KB-V1 cytotox: inactive

What do the screens show for `Clc1ccc(-c2cn3c(n2)-c2ccccc2C3)cc1Cl`?
VP16 counter: inconclusive; SW480 rerep: -2%; KB-3-1 cytotox: inactive; MCF10A rerep: -2%; RORg inh: inconclusive; KB-V1 cytotox: 15µM*

Results for Cc1cccc(-c2noc(CN(C(=O)COc3ccc(Br)cc3C)C(C)C)n2)c1 ?
KB-3-1 cytotox: inactive; KB-V1 cytotox: inactive

What do the screens show for `O=C(CN1C(=O)COc2ccc(S(=O)(=O)NC3CCCC3)cc21)NCc1ccccc1Cl`?
KB-3-1 cytotox: inactive; KB-V1 cytotox: inactive

Results for COc1ccc(S(=O)(=O)N(CC(=O)Nc2ccccc2C(=O)N2CCOCC2)c2ccc(F)cc2)cc1 ?
VP16 counter: -1%; SW480 rerep: 1%; KB-3-1 cytotox: inactive; MCF10A rerep: 10%; RORg inh: 17%; KB-V1 cytotox: 16µM*

Results for Cn1c(=O)c2c(nc(NCc3ccco3)n2CC(O)COc2ccccc2)n(C)c1=O (stereo not given) ?
VP16 counter: inconclusive; SW480 rerep: -8%; KB-3-1 cytotox: inconclusive; MCF10A rerep: 2%; RORg inh: inconclusive; KB-V1 cytotox: 2.6µM*

Results for COc1ccccc1C(=O)NNC(=O)C1CCCO1 (stereo not given) ?
VP16 counter: 9%; SW480 rerep: 0%; KB-3-1 cytotox: inactive; MCF10A rerep: 8%; RORg inh: 11µM*; KB-V1 cytotox: inactive

What do the screens show for `CCc1c(C(C)S(=O)(=O)c2ccc(C)cc2)[nH]c(=O)n1-c1ccc(C)cc1` (stereo not given)?
VP16 counter: 6%; SW480 rerep: -1%; KB-3-1 cytotox: inactive; MCF10A rerep: -5%; RORg inh: inconclusive; KB-V1 cytotox: inactive

What do the screens show for `O=[N+]([O-])c1ccc(/C=N/Nc2nc(N3CCCCC3)nc(N3CCCCC3)n2)cc1`?
VP16 counter: -9%; SW480 rerep: -6%; KB-3-1 cytotox: inactive; MCF10A rerep: -1%; RORg inh: -13%; KB-V1 cytotox: inactive

How did CS(=O)(=O)c1ccc(Cl)c(NC(=O)c2ccc(-n3cncn3)c([N+](=O)[O-])c2)c1 do in these assays?
KB-3-1 cytotox: inactive; KB-V1 cytotox: inconclusive

How did CCNc1ncc2nc(-c3cn(C)c4ccccc34)c(=O)n(-c3ccccc3)c2n1 do in these assays?
VP16 counter: 8%; RORg inh: -4%

What do the screens show for `COc1ccc(C(=O)c2cc([N+](=O)[O-])ccc2N2CCOCC2)cc1`?
VP16 counter: 3%; SW480 rerep: 0.37µM*; KB-3-1 cytotox: 1.8µM*; MCF10A rerep: inconclusive; RORg inh: -15%; KB-V1 cytotox: 0.52µM*

How did CCNc1nc(SC(C(C)=O)C(C)=O)nc(N(C)C)n1 do in these assays?
VP16 counter: -27%; SW480 rerep: 2%; KB-3-1 cytotox: inactive; MCF10A rerep: -8%; RORg inh: 5µM*; KB-V1 cytotox: inactive

How did CCCCCn1c(C(Cc2ccccc2)NC(=O)COC)nc2ccccc21 (stereo not given) do in these assays?
VP16 counter: inconclusive; SW480 rerep: 2%; KB-3-1 cytotox: inactive; MCF10A rerep: -7%; RORg inh: 32µM*; KB-V1 cytotox: inconclusive

How did Oc1ccccc1Nc1nc(NCc2ccco2)c2ccccc2n1 do in these assays?
VP16 counter: -25%; SW480 rerep: 0%; KB-3-1 cytotox: inactive; MCF10A rerep: inconclusive; RORg inh: inconclusive; KB-V1 cytotox: inactive

How did O=C(COc1ccc(S(=O)(=O)NC2CCCCC2)cc1)N1CCN(c2cccc(Cl)c2)CC1 do in these assays?
VP16 counter: inconclusive; SW480 rerep: 28%; KB-3-1 cytotox: 13µM*; MCF10A rerep: inconclusive; RORg inh: -7%; KB-V1 cytotox: inconclusive

What do the screens show for `O=C(c1ccc(COc2ccc(Cl)cc2)o1)N1CCN(Cc2ccc3c(c2)OCO3)CC1`?
VP16 counter: 0%; SW480 rerep: 15%; KB-3-1 cytotox: inactive; MCF10A rerep: inconclusive; RORg inh: -7%; KB-V1 cytotox: 10µM*

How did CCN(C(=O)Cn1c(=O)n(CCCS(=O)(=O)C2CCCCC2)c(=O)c2ccccc21)c1cccc(C)c1 do in these assays?
KB-3-1 cytotox: inactive; KB-V1 cytotox: inactive

Results for CC(C)(C)C(=O)N(Cc1ccc(Cl)cc1)c1cnccn1 ?
VP16 counter: inconclusive; SW480 rerep: 16%; KB-3-1 cytotox: inactive; MCF10A rerep: 5%; RORg inh: inconclusive; KB-V1 cytotox: inactive

Results for COc1ccc(Cl)cc1NC(=O)CN(c1cccc(C)c1C)S(C)(=O)=O ?
KB-3-1 cytotox: inactive; KB-V1 cytotox: inactive

Results for COc1cc(CCC(=O)NCc2ccc3c(c2)OCO3)cc(OC)c1OC ?
VP16 counter: -1%; SW480 rerep: 2%; KB-3-1 cytotox: inactive; MCF10A rerep: 6%; RORg inh: 2%; KB-V1 cytotox: inactive

What do the screens show for `COc1ccc(C(=O)/C(=C\c2ccco2)N2C=CC=CC2=C(C#N)C#N)cc1`?
VP16 counter: 3.5µM*; SW480 rerep: inconclusive; KB-3-1 cytotox: inconclusive; MCF10A rerep: 1.3µM*; RORg inh: 4µM*; KB-V1 cytotox: 7.3µM*
